Structures are written as SMILES. Screen size: about 310,000 compounds; about 2,200 (0.71%) showed an effect of 50% or more. Effects have a minus sign here. Many of the other results were omitted from the sample, so strong results are more common in it than they were.

Sequence of human ether-à-go-go-related gene (hERG) potassium channel (Q12809 whole entry, looked up): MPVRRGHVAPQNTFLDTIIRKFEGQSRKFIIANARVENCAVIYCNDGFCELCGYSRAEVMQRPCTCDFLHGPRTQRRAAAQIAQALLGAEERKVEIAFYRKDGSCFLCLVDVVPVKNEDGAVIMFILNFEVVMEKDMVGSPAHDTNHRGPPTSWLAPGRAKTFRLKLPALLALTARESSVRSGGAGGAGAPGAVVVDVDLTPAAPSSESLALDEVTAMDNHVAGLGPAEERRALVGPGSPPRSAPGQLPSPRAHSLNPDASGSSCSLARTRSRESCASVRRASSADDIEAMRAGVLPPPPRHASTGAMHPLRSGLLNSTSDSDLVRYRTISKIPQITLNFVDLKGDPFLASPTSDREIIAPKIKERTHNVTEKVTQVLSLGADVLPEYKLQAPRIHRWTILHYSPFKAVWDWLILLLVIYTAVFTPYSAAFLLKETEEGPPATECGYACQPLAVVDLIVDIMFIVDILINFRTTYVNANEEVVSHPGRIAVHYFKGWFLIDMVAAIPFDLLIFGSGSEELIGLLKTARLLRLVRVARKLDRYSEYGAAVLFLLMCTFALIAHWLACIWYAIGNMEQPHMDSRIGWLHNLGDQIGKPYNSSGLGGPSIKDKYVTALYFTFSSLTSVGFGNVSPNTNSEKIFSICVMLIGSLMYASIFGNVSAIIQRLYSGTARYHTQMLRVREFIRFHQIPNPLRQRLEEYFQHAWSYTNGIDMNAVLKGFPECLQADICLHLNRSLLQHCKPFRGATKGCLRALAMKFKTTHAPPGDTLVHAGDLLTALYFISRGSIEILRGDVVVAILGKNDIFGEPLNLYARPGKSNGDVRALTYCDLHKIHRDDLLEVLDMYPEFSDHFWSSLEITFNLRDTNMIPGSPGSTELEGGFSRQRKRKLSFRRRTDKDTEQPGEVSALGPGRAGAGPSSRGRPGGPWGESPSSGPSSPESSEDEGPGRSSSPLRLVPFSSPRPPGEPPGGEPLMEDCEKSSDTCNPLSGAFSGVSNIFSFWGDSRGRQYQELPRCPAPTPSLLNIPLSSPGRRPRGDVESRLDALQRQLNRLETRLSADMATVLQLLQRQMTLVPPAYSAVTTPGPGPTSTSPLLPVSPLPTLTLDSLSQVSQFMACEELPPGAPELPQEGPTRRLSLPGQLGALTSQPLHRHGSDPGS

The experiment has as its target human ether-à-go-go-related gene (hERG) potassium channel (human, UniProt Q12809). Briefly: primary screen, population patch clamp on CHO cells stably expressing hERG; higher = less effect of the substance.
`Fc1ccc(-n2cc(CNCCc3cccnc3)c(-c3ccccc3Cl)n2)cc1`: the “hERG current change (%, negative = inhibition) at 1uM” value is on record as -10%.

`Cc1cccc([C@@H]2[C@@H]3C(=O)N(Cc4ccccc4)C(=O)[C@@H]3[C@]3(Cc4ccccc4)C(=O)N(c4cccc(F)c4)C(=O)N23)c1`: the “hERG current change (%, negative = inhibition) at 1uM” value is given as 9.13%.

`Cc1ccccc1C(=O)c1cccn1CC(=O)NCCCN1CC(C)CC(C)C1` (stereo not drawn): the “hERG current change (%, negative = inhibition) at 1uM” value is listed as -59%.

In the case of `COc1ccc(C2C(C(=O)NCc3ccccc3)=C(C)Nc3ncnn32)cc1OC` (stereo not drawn), the “hERG current change (%, negative = inhibition) at 1uM” value turned out to be 13.9%.

With `COC(=O)C(NC(C)=O)(Nc1ccc(C)cn1)C(F)(F)F` (stereo not drawn), the “hERG current change (%, negative = inhibition) at 1uM” value stood at 21.1%.

`COc1ccc(-c2n[nH]c(=S)n2-c2ccc(Br)cc2)cc1OC`: the “hERG current change (%, negative = inhibition) at 1uM” value was 16.7%.

`O=C(c1cc(-c2ccncc2)nc2ccc(Br)cc12)N1CCN(c2ccccn2)CC1`: the “hERG current change (%, negative = inhibition) at 1uM” value was -9.18%.

Turning to `CN1CCN(NC(=S)NC2CCCCC2)CC1`, the “hERG current change (%, negative = inhibition) at 1uM” value was determined as 3.73%.

`COc1ccc(C2SCC(=O)N2CCc2ccc(OC)c(OC)c2)cc1` (stereo not drawn): the “hERG current change (%, negative = inhibition) at 1uM” value is -1.68%.

As to `CC(CCN1C(Nc2ccccc2)=NC[C@@H]1Cc1ccccc1)c1ccccc1` (stereo partly drawn), the “hERG current change (%, negative = inhibition) at 1uM” value was -52.7%.

Consider `COc1c(C)cc(S(=O)(=O)NCc2ccccn2)c(C)c1C`, for which the “hERG current change (%, negative = inhibition) at 1uM” value worked out at 9.43%.

Turning to `O=C1CC2(CCN(C(=O)c3cccc(Br)c3)CC2)Oc2ccccc21`, the “hERG current change (%, negative = inhibition) at 1uM” value was -56%.

Take `Cc1c(C(=O)OCC(=O)Nc2ccc(C(N)=O)cc2)cccc1[N+](=O)[O-]`: the “hERG current change (%, negative = inhibition) at 1uM” value is 11%.

Turning to `COc1ccc(C(=O)Nc2nnc(SCC(=O)NC3CCCC3)s2)c(OC)c1`, the “hERG current change (%, negative = inhibition) at 1uM” value is recorded as 14.4%.

On to `Cc1cccc(S(=O)(=O)Nc2cccc3c2C(=O)c2ccccc2-3)c1`, for which the “hERG current change (%, negative = inhibition) at 1uM” value is reported as 3.03%.

For `COc1ccc(C(=O)c2coc3ccc(O)c(CN4CCOCC4)c23)cc1`, the “hERG current change (%, negative = inhibition) at 1uM” value is 1.63%.

Turning to `CC[C@]12CCCN3CCc4c(n(c5ccccc45)C(=O)C1)[C@@H]32`, the “hERG current change (%, negative = inhibition) at 1uM” value is -70.5%.

On to `CCOC(=O)c1oc2ccccc2c1CSc1nnnn1-c1ccc(C)cc1`, for which the “hERG current change (%, negative = inhibition) at 1uM” value is 5.36%.

As to `CCOC(=O)c1ccc(Oc2nc(NC(C)(C)C)nc(N(C)C)n2)cc1`, the “hERG current change (%, negative = inhibition) at 1uM” value was 6.02%.

As to `COc1cc(OC)cc(C(=O)NCC(=O)Nc2ccc(C)c(Cl)c2)c1`, the “hERG current change (%, negative = inhibition) at 1uM” value is 12.6%.

For the molecule `Cl.OC(COc1ccc(F)cc1)CN1CCN(c2ccccc2F)CC1` (stereo not drawn), the “hERG current change (%, negative = inhibition) at 1uM” value is recorded as -49.5%.

Turning to `COc1ccc(OC)c(NC(=O)COC(=O)C2CCN(C(=O)c3ccc(Cl)cc3)CC2)c1`, the “hERG current change (%, negative = inhibition) at 1uM” value is -49.1%.

For the molecule `CSc1nc(SCC(=O)NCc2ccco2)c2c3c(sc2n1)CN(C)CC3`, the “hERG current change (%, negative = inhibition) at 1uM” value is reported as 4.1%.

As for `O=c1c(C=NCCCO)c(-c2ccccc2)[nH]n1-c1nc2ccccc2s1`, the “hERG current change (%, negative = inhibition) at 1uM” value is -2.36%.

Take `N=C1/C(=C/c2ccc(OCc3ccccc3F)cc2)C(=O)N=C2SC(CC(=O)N3CCOCC3)=NN12`: the “hERG current change (%, negative = inhibition) at 1uM” value was 12.2%.

For the molecule `CC1CN(CC(O)COc2ccc(C#N)cc2)CCN1CC(O)COc1ccc(C#N)cc1` (stereo not drawn), the “hERG current change (%, negative = inhibition) at 1uM” value is reported as -86.2%.

Regarding `CN1C(=O)N(c2nnc(C(C)(C)C)s2)C(=O)C1c1ccccc1` (stereo not drawn), the “hERG current change (%, negative = inhibition) at 1uM” value is recorded as 14.2%.

On to `C/C(=N\O)C(C)(C)Nc1ccc(Cl)cc1`, for which the “hERG current change (%, negative = inhibition) at 1uM” value is given as 10.9%.

Turning to `Cc1cc(C)cc(-n2ncc3c2CCCC3NC(=O)c2csnn2)c1` (stereo not drawn), the “hERG current change (%, negative = inhibition) at 1uM” value is recorded as -84%.

Consider `O=C(Oc1cccc([N+](=O)[O-])c1)C1CCN(C(=O)c2ccc(F)cc2)CC1`, for which the “hERG current change (%, negative = inhibition) at 1uM” value was -3.31%.

On to `CCCOc1ccc(NC(=O)CC2C(=O)N(c3ccc(OCC)cc3)C(=S)N2C2CC2)cc1` (stereo not drawn), for which the “hERG current change (%, negative = inhibition) at 1uM” value is -3.7%.

In the case of `COc1cc(Cl)ccc1OCc1cc(C(=O)N(C)CC2CCCCO2)no1` (stereo not drawn), the “hERG current change (%, negative = inhibition) at 1uM” value was found to be 2.24%.

For the molecule `Cc1cc(Cl)cc(Cl)c1CNc1c([N+](=O)[O-])c(=O)oc2ccccc12`, the “hERG current change (%, negative = inhibition) at 1uM” value is recorded as 7.59%.

For the molecule `CCOC(=O)C(O)(CC(=O)Nc1ccc(Cl)cc1Cl)C(F)(F)F` (stereo not drawn), the “hERG current change (%, negative = inhibition) at 1uM” value was 6.91%.

For `CC(CCN1CCC(n2nccc2NC(=O)c2ccccc2Cl)CC1)c1ccccc1` (stereo not drawn), the “hERG current change (%, negative = inhibition) at 1uM” value is recorded as -85.1%.

On to `Cc1c(CCC(=O)NC2CC2)c(=O)oc2c(C)c(O)ccc12`, for which the “hERG current change (%, negative = inhibition) at 1uM” value is on record as 22.9%.

On to `CN(Cc1ccccc1)C(=O)c1ccc(NC2=NC3CS(=O)(=O)CC3S2)cc1` (stereo not drawn), for which the “hERG current change (%, negative = inhibition) at 1uM” value was -3.47%.

With `CCOC(=O)C1(CCOc2ccccc2)CCN(Cc2cc(OC)c(O)cc2Cl)CC1`, the “hERG current change (%, negative = inhibition) at 1uM” value is 7.21%.

For `CC(=O)c1ccc(-c2ccc(C(=O)NC3CC(C)(C)NC(C)(C)C3)o2)cc1`, the “hERG current change (%, negative = inhibition) at 1uM” value is -71.1%.

Regarding `CC(C)C(NC(=O)c1c(F)cccc1F)C(=O)NCC(c1ccccc1)N(C)C` (stereo not drawn), the “hERG current change (%, negative = inhibition) at 1uM” value is 7.89%.

Take `Cc1ccccc1OCC(O)CN1CCN(c2ccc(Cl)cc2)CC1` (stereo not drawn): the “hERG current change (%, negative = inhibition) at 1uM” value was -58.2%.

Regarding `COc1cccc(CC2(CO)CCCN(Cc3ccc(-c4ccco4)cc3)C2)c1` (stereo not drawn), the “hERG current change (%, negative = inhibition) at 1uM” value was 9.67%.

As to `CN(C)CCCN(C(=O)COc1ccc(Cl)cc1)c1nc2ccc(F)cc2s1.Cl`, the “hERG current change (%, negative = inhibition) at 1uM” value is on record as 8.45%.

As for `Cc1cccc(NS(=O)(=O)c2cccc([N+](=O)[O-])c2)n1`, the “hERG current change (%, negative = inhibition) at 1uM” value is given as 13.7%.

As for `COc1ccc(C2C(C(=O)N3CCN(c4ccccn4)CC3)CC(=O)N2c2ccc(OC)cc2)cc1` (stereo not drawn), the “hERG current change (%, negative = inhibition) at 1uM” value was -50.6%.

Turning to `Cc1ccc2nc3c(cc(C(N)=S)c(=N)n3CCCOC(C)C)c(=O)n2c1`, the “hERG current change (%, negative = inhibition) at 1uM” value is recorded as -65.1%.

For the molecule `C(=C\c1ccccc1)/CSc1nnc(-c2cccnc2)n1Cc1ccco1`, the “hERG current change (%, negative = inhibition) at 1uM” value is on record as -51.9%.

`CCOc1ccccc1N1CC(O)=C(c2nc3ccccc3s2)C1=N`: the “hERG current change (%, negative = inhibition) at 1uM” value is given as 5.48%.

Turning to `CCN1CCN(c2ccc(S(=O)(=O)N3CCCCC3)cc2NC(=O)c2ccc(OC(F)F)cc2)CC1`, the “hERG current change (%, negative = inhibition) at 1uM” value was -56.4%.

As to `CCN(CC)CCN(C(=O)C1=COCCO1)c1nc2cc(C)cc(C)c2s1.Cl`, the “hERG current change (%, negative = inhibition) at 1uM” value is -36.7%.

Consider `COC(=O)c1ccc(S(=O)(=O)NCCSc2nnc3c4ccccc4n(C)c3n2)cc1`, for which the “hERG current change (%, negative = inhibition) at 1uM” value amounted to 1.09%.

(Values after paper PMC4336329 (PLoS ONE, 2015).)
